The results in this text go back to PubChem BioAssay (NCI).

The panel holds about 83,000 compounds, 20% with a hit somewhere; the sample as a whole holds those more often.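 Step 1: grow cells in 96-well plates. Step 2: add test compound at a single concentration. Step 3: incubate 48 h. Step 4: record percent growth.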 Unmarked numbers belong to inactive results. Activity calls are given as the source filed them. How the source made its calls: active means growth percent below 10; inactive means the rest.

Test systems include DU-145 prostate; K-562 leukemia; MALME-3M melanoma; MDA-MB-231 breast; RXF 393 renal; SF-268 CNS; SF-295 CNS; SF-539 CNS; UACC-257 melanoma; M14 melanoma.
Common to all, as to experiment: NCI-60 one-dose screen, 48 h (100 = growth as untreated, 0 = no growth, -100 = all killed)
Settings in all cases: 10 µM unless noted

On to `C=C(C)[C@@H]1CC[C@]2(C)[C@H](CC=C3[C@@H]4CC(C)(C)CC[C@]4(C(N)=O)CC[C@]32C)[C@@]1(C)CCC#N`, for which the growth with DU-145 prostate was 42.1%; in the experiment with K-562 leukemia, 15.9%; with MALME-3M melanoma, 10.4%; with MDA-MB-231 breast, 38.6%; with RXF 393 renal it was 2.74% (active); with SF-268 CNS it was 45.6%. Further, the growth with SF-295 CNS was 38.5%; with SF-539 CNS, 35.7%; in the experiment on UACC-257 melanoma, 17.5%; with M14 melanoma, 44.7%.
On to `Clc1cc(Cl)cc(Nc2ccc3cc(OCCCN4CCOCC4)ccc3n2)c1`, for which the growth is 40.6% in the experiment on DU-145 prostate; -27.3% (active) in the experiment on K-562 leukemia; 66.5% in the experiment on MALME-3M melanoma; -5.22% (active) in the experiment with MDA-MB-231 breast; 5.08% (active) in the experiment with RXF 393 renal; 46.9% in the experiment with SF-268 CNS. Moreover, the growth with SF-295 CNS was -59.7% (active); in the experiment with SF-539 CNS, 9.86% (active); with UACC-257 melanoma, 49%; with M14 melanoma, 12.6%.
On to `COC(=O)[C@]12CC[C@@H](C)[C@H](C)[C@@H]1C1=CC[C@@H]3[C@@]4(C)C(C=O)=C[C@@](C)(COS(C)(=O)=O)C4[C@H](O)C[C@@]3(C)[C@]1(C)CC2` (stereo not given in full), for which the growth with DU-145 prostate is -93.6% (active); with K-562 leukemia, 1.48% (active); with MALME-3M melanoma, -78.6% (active); in the experiment with MDA-MB-231 breast it was -74.9% (active); with RXF 393 renal, -96.4% (active); with SF-268 CNS, -74.4% (active). In addition, the growth is -87.3% (active) in the experiment on SF-295 CNS, -89.6% (active) with SF-539 CNS, -82.2% (active) in the experiment on UACC-257 melanoma and -59.9% (active) in the experiment on M14 melanoma.
In the case of `COCCN(C(=O)c1ccc(F)cc1F)c1c(N)n(Cc2ccccc2)c(=O)[nH]c1=O`, the growth with DU-145 prostate is 120%; in the experiment with K-562 leukemia it was 96.6%; in the experiment on MALME-3M melanoma it was 120%; in the experiment with MDA-MB-231 breast it was 106%; in the experiment on RXF 393 renal it was 101%; with SF-268 CNS, 111%. For the same compound, the growth in the experiment on SF-295 CNS was 108%; with SF-539 CNS, 108%; with UACC-257 melanoma it was 106%; in the experiment on M14 melanoma, 112%.
As to `COc1ccc(C2C(c3nn[nH]n3)=C(N)Oc3c2ccc2ccccc32)cc1` (stereo not given), the growth is 88% with DU-145 prostate; 19.2% in the experiment on K-562 leukemia; 63.7% in the experiment with MALME-3M melanoma; 31.5% in the experiment with MDA-MB-231 breast; 76.3% with RXF 393 renal; 72.1% in the experiment with SF-268 CNS. Moreover, the growth was 77.8% in the experiment with SF-295 CNS, 73.7% in the experiment with SF-539 CNS, 89.8% with UACC-257 melanoma and 58.4% with M14 melanoma.
For the compound `O=C(NCCCNc1cc(-c2cn(-c3ccccc3)nc2-c2cccc(O)c2)ccn1)c1ccccc1`, the growth was 49.7% with DU-145 prostate; -4.2% (active) with K-562 leukemia; -5.89% (active) with MALME-3M melanoma; -6.57% (active) in the experiment on MDA-MB-231 breast; 24% in the experiment with RXF 393 renal; 44.1% in the experiment with SF-268 CNS. For the same compound, the growth in the experiment on SF-295 CNS was 12%; with SF-539 CNS, 27.3%; with UACC-257 melanoma it was -49.2% (active); in the experiment with M14 melanoma it was 3.42% (active).
With `COc1ccc(NC(=O)CSc2nc(C)c(C(C)=O)n2-c2ccc(Cl)cc2)cc1`, the growth in the experiment on DU-145 prostate was 116%; in the experiment with K-562 leukemia, 109%; in the experiment on MALME-3M melanoma, 96%; in the experiment with MDA-MB-231 breast it was 59.7%; in the experiment with RXF 393 renal it was 94.5%; in the experiment on SF-268 CNS, 102%. The growth in the experiment with SF-295 CNS was 93.3%; in the experiment with SF-539 CNS it was 96.2%; in the experiment on UACC-257 melanoma, 101%; in the experiment with M14 melanoma, 97%.
Turning to `O=C(CSc1nnc(-c2ccc(NC(=O)c3cccnc3)cc2)o1)Nc1cccc(Br)c1`, the growth in the experiment with DU-145 prostate was 102%; in the experiment with K-562 leukemia it was 66.3%; in the experiment on MALME-3M melanoma, 93.1%; in the experiment on MDA-MB-231 breast it was 93%; in the experiment on RXF 393 renal, 111%; in the experiment on SF-268 CNS it was 102%. In addition, the growth in the experiment on SF-295 CNS is 87.2%; in the experiment on SF-539 CNS it was 70.6%; in the experiment on UACC-257 melanoma it was 102%; in the experiment with M14 melanoma, 101%.
Regarding `COc1ccc(/C=N\NC(=O)c2cc(-c3ccc(Br)cc3)n(-c3ccc(S(N)(=O)=O)cc3)n2)cc1`, the growth in the experiment with DU-145 prostate is 58.6%; in the experiment with K-562 leukemia, 11.4%; in the experiment with MALME-3M melanoma, 47%; in the experiment on MDA-MB-231 breast, 70.4%; with RXF 393 renal it was 18.5%; with SF-268 CNS, 53.1%. Also, the growth in the experiment on SF-295 CNS was 11%; in the experiment with SF-539 CNS, 18.3%; in the experiment with UACC-257 melanoma, 66.2%; with M14 melanoma, 30.9%.
`CN(C)CC1C(=O)O[C@H]2[C@H]1CC/C(COC(=O)c1cc3ccccc3[nH]1)=C\CC[C@@]1(C)O[C@@H]21` (stereo not given in full): the growth was -17.7% (active) in the experiment with DU-145 prostate; -11.4% (active) in the experiment with K-562 leukemia; -44.2% (active) in the experiment on MALME-3M melanoma; -41.2% (active) in the experiment on MDA-MB-231 breast; -72.2% (active) in the experiment with RXF 393 renal; -59.7% (active) with SF-268 CNS. Also, the growth is 32.4% with SF-295 CNS, -37.7% (active) in the experiment on SF-539 CNS, -86% (active) in the experiment on UACC-257 melanoma and -62.3% (active) in the experiment with M14 melanoma.
Take `COc1ccc(CN2C(=O)C(Cl)=C(Nc3cccc(C(F)(F)F)c3)C2=O)cc1`: the growth with DU-145 prostate is 84.9%; in the experiment on K-562 leukemia, 27.9%; in the experiment on MALME-3M melanoma it was 52.1%; with MDA-MB-231 breast, 46.6%; in the experiment on RXF 393 renal, 23.6%; in the experiment on SF-268 CNS, 33.7%. Besides, the growth was 38.1% in the experiment on SF-295 CNS, 7.41% (active) in the experiment with SF-539 CNS, 54.9% with UACC-257 melanoma and 63.5% in the experiment on M14 melanoma.
Regarding `O=C1/C(=C\c2c[nH]c3ccccc23)c2ccccc2N1c1c(Cl)cccc1Cl`, the growth in the experiment on DU-145 prostate was 14.5%; in the experiment on K-562 leukemia it was -0.66% (active); in the experiment with MALME-3M melanoma, -16.8% (active); in the experiment with MDA-MB-231 breast it was -2.7% (active); in the experiment on RXF 393 renal, -43.5% (active); with SF-268 CNS, 23.7%. In addition, the growth is -47.9% (active) in the experiment on SF-295 CNS, -59.9% (active) with SF-539 CNS, 23.6% with UACC-257 melanoma and -86.3% (active) in the experiment on M14 melanoma.
For `CCc1ccccc1-n1c(N)c(C#N)c(-c2ccc(N(C)C)cc2)c(C#N)c1=O`, the growth with DU-145 prostate is 103%; in the experiment with K-562 leukemia it was 89.3%; in the experiment with MALME-3M melanoma it was 91%; in the experiment on MDA-MB-231 breast, 91.3%; in the experiment on RXF 393 renal, 89.6%; in the experiment with SF-268 CNS it was 95.6%. Also, the growth in the experiment on SF-295 CNS is 98.3%; in the experiment with SF-539 CNS it was 90.2%; in the experiment on UACC-257 melanoma, 101%; with M14 melanoma, 101%.
Turning to `CC1(c2ccccc2)NC(=O)N(NC(=O)CSc2nc(-c3cccs3)nc3ccccc23)C1=O` (stereo not given), the growth in the experiment on DU-145 prostate is 106%; in the experiment on K-562 leukemia, 88.8%; in the experiment on MALME-3M melanoma, 100%; in the experiment on MDA-MB-231 breast, 90.9%; with RXF 393 renal it was 78.1%; in the experiment with SF-268 CNS, 97.8%. In addition, the growth is 99.3% in the experiment on SF-295 CNS, 95% in the experiment on SF-539 CNS, 83.5% in the experiment with UACC-257 melanoma and 109% in the experiment with M14 melanoma.
